According to PubChem BioAssay AID1159580 (chemical genetic matrix, 2015):
Among all 5,500 compounds or so, about 2,000 (36%) were called active. Another 18% or so got no clear call; they are omitted. Rule as the data show it: active = normalized growth mostly below about 0.91 (no sharp cut-off); inconclusive = no clear call, values can overlap the other calls; inactive = mostly above about 0.92. Some of the results follow.

Assay: chemical genetic growth profiling, strain panel (AID 1159580);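 also: tested at 20 µM; growth read once vehicle control cultures reached saturation at 30 °C; 1 = growth at the plate median or of vehicle wells; lower values mean less growth of the strain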
Details: S. cerevisiae deletion strains, growth OD

Measured: normalized growth

COc1ccc(-c2cc(=O)c3c(OC)c(OC)c(OC)c(OC)c3o2)cc1
active: locus YAL026C, strain drs2, stronger effect = lower value 0.846 | locus YBL061C, strain skt5, stronger effect = lower value 0.792 | locus YBR023C, strain chs3, stronger effect = lower value 0.848 | locus YBR231C, strain swc5, stronger effect = lower value 0.795 | locus YCL011C, strain gbp2, stronger effect = lower value 0.907 | locus YCL016C, strain dcc1, stronger effect = lower value 0.911 | locus YCL061C, strain MRC1, stronger effect = lower value 0.918 | locus YDR137W, strain rgp1, stronger effect = lower value 0.705 | locus YDR335W, strain msn5, stronger effect = lower value 0.915 | locus YDR392W, strain spt3, stronger effect = lower value 0.248 | locus YEL061C, strain CIN8 (second series), stronger effect = lower value 0.874 | locus YER015W, strain faa2, stronger effect = lower value 0.912 | locus YER016W, strain bim1, stronger effect = lower value 0.898 | locus YER155C, strain BEM2 (second series), stronger effect = lower value 0.51 | locus YGL227W, strain vid30, stronger effect = lower value 0.87 | locus YGL240W, strain doc1, stronger effect = lower value 0.84 | locus YGL253W, strain hxk2, stronger effect = lower value 0.792 | locus YHR142W, strain chs7, stronger effect = lower value 0.54 | locus YJL095W, strain BCK1 (second series), stronger effect = lower value 0.899 | locus YJL129C, strain trk1, stronger effect = lower value 0.774 | locus YJL166W, strain qcr8, stronger effect = lower value 0.801 | locus YJL187C, strain SWE1, stronger effect = lower value 0.922 | locus YKL160W, strain elf1, stronger effect = lower value 0.887 | locus YLR027C, strain aat2, stronger effect = lower value 0.892 | locus YLR221C, strain rsa3, stronger effect = lower value 0.889 | locus YLR262C, strain YPT6 (second series), stronger effect = lower value 0.692 | locus YLR320W, strain mms22, stronger effect = lower value 0.635 | locus YLR342W, strain FKS1, stronger effect = lower value 0.904 | locus YLR370C, strain arc18, stronger effect = lower value 0.862 | locus YMR058W, strain fet3, stronger effect = lower value 0.845 | locus YMR205C, strain PFK2, stronger effect = lower value 0.78 | locus YNL071W, strain lat1, stronger effect = lower value 0.473 | locus YOR083W, strain WHI5, stronger effect = lower value 0.879 | locus YOR106W, strain vam3, stronger effect = lower value 0.837 | locus YOR270C, strain vph1, stronger effect = lower value 0.644 | locus YPL051W, strain arl3, stronger effect = lower value 0.882 | locus YPL078C, strain atp4, stronger effect = lower value 0.791
inactive: locus YAL021C, strain ccr4, stronger effect = lower value 0.996 | locus YAL030W, strain snc1, stronger effect = lower value 0.959 | locus YBR009C, strain hhf1, stronger effect = lower value 0.91 | locus YBR171W, strain sec66, stronger effect = lower value 0.961 | locus YBR279W, strain paf1, stronger effect = lower value 0.942 | locus YCL069W, strain vba3, stronger effect = lower value 0.934 | locus YCR088W, strain abp1, stronger effect = lower value 0.937 | locus YDL005C, strain med2, stronger effect = lower value 0.985 | locus YDL040C, strain nat1, stronger effect = lower value 0.975 | locus YDR001C, strain nth1, stronger effect = lower value 0.959 | locus YDR069C, strain doa4, stronger effect = lower value 0.981 | locus YDR159W, strain sac3, stronger effect = lower value 0.931 | locus YDR195W, strain ref2 1.05 | locus YDR297W, strain sur2, stronger effect = lower value 0.954 | locus YDR334W, strain swr1, stronger effect = lower value 0.938 | locus YEL003W, strain gim4, stronger effect = lower value 0.964 | locus YEL037C, strain rad23, stronger effect = lower value 0.99 | locus YER111C, strain swi4, stronger effect = lower value 0.978 | locus YFR010W, strain ubp6, stronger effect = lower value 0.967 | locus YGL167C, strain pmr1, stronger effect = lower value 0.972 | locus YGL173C, strain kem1, stronger effect = lower value 0.913 | locus YHR013C, strain ard1, stronger effect = lower value 0.887 | locus YHR027C, strain rpn1, stronger effect = lower value 0.974 | locus YHR030C, strain SLT2, stronger effect = lower value 1.02 | locus YHR079C, strain IRE1, stronger effect = lower value 1.02 | locus YJL092W, strain hpr5, stronger effect = lower value 0.946 | locus YJL095W, strain BCK1, stronger effect = lower value 0.984 | locus YJL115W, strain asf1, stronger effect = lower value 0.977 | locus YJL154C, strain vps35, stronger effect = lower value 0.996 | locus YJL164C, strain tpk1, stronger effect = lower value 0.933 | locus YJR066W, strain TOR1, stronger effect = lower value 0.964 | locus YKR026C, strain gcn3, stronger effect = lower value 0.974 | locus YKR091W, strain srl3, stronger effect = lower value 0.986 | locus YLL001W, strain dnm1, stronger effect = lower value 0.922 | locus YLL026W, stronger effect = lower value 0.968 | locus YLL041C, strain sdh2, stronger effect = lower value 0.973 | locus YLR113W, strain HOG1, stronger effect = lower value 0.96 | locus YLR258W, strain gsy2, stronger effect = lower value 0.944 | locus YLR357W, strain rsc2, stronger effect = lower value 0.924 | locus YLR384C, strain iki3, stronger effect = lower value 0.978 | locus YML120C, strain ndi1, stronger effect = lower value 0.948 | locus YMR125W, strain sto1, stronger effect = lower value 0.899 | locus YMR129W, stronger effect = lower value 0.978 | locus YMR231W, strain pep5, stronger effect = lower value 1.01 | locus YNL183C, strain NPR1, stronger effect = lower value 0.937 | locus YNL209W, strain ssb2, stronger effect = lower value 0.994 | locus YNL248C, strain rpa49, stronger effect = lower value 0.997 | locus YNL322C, strain KRE1 (second series), stronger effect = lower value 0.943 | locus YNR049C, strain mso1, stronger effect = lower value 0.985 | locus YOR001W, strain rrp6, stronger effect = lower value 0.962 | locus YOR070C, strain gyp1, stronger effect = lower value 0.961 | locus YOR080W, strain dia2, stronger effect = lower value 0.992 | locus YOR231W, strain MKK1, stronger effect = lower value 1.02 | locus YOR265W, strain rbl2, stronger effect = lower value 0.94 | locus YOR290C, strain snf2, stronger effect = lower value 0.886 | locus YPL106C, strain sse1, stronger effect = lower value 0.927 | locus YPL240C, strain hsp82, stronger effect = lower value 0.966 | locus YPL256C, strain CLN2, stronger effect = lower value 1.04
